Experimental findings from the antibiotic and cytotoxicity screens of Wong et al. (2023) are described below.

SMILES strings stand for the structures. Screen size: about 39,000 compounds; about 1,500 (3.8%) were called active. The entries come from a sample that favours actives as a whole.

The test system of this experiment is HSkMC (human skeletal muscle cells). As to the kind of experiment: cytotoxicity call (relative viability < 0.9). Conditions: 10 µM.
As for `Cc1noc(C)c1NC(=O)N(C)C[C@@H]1Oc2ccc(NS(=O)(=O)c3cccs3)cc2CC(=O)N([C@@H](C)CO)C[C@H]1C`, the cytotoxicity call is “inactive”.
To `C[C@@H]1CN([C@@H](C)CO)C(=O)c2cccc(NC(=O)Nc3cccc4ccccc34)c2O[C@H]1CN(C)C(=O)Nc1cccc2ccccc12` belongs “inactive”; to `C[C@H]1CN([C@@H](C)CO)C(=O)c2cccc(NC(=O)C3CC3)c2O[C@H]1CN(C)C(=O)Nc1ccc2c(c1)OCO2`, “inactive”; to `COCC#Cc1ccc2c(c1)O[C@H](CN(C)S(=O)(=O)c1ccc(F)cc1)[C@@H](C)CN([C@@H](C)CO)S2(=O)=O`, “inactive”.
To `COc1ccc(S(=O)(=O)Nc2ccc3c(c2)CC(=O)N([C@@H](C)CO)C[C@@H](C)[C@H](CN(C)Cc2ccc(-c4ccccc4)cc2)O3)cc1` belongs “inactive”; to `COc1ccc(CN(C)C[C@H]2OCCCC[C@H](C)Oc3ccc(NC(=O)NC(C)C)cc3C(=O)N([C@H](C)CO)C[C@H]2C)cc1`, “inactive”; to `CN1C(=O)c2cc(NC(=O)C3CCCC3)ccc2OC[C@@H]2O[C@H](CC(=O)NCCc3ccncc3)CC[C@@H]21`, “inactive”.
Then `COCCNCc1ccc(-c2cc3nccc(Oc4ccc(NC(=O)C5(C(=O)Nc6ccc(F)cc6)CC5)cc4F)c3s2)nc1`, with “active”; and `Cc1ccc(S(=O)(=O)Nc2ccc3c(c2)CC(=O)N([C@H](C)CO)C[C@@H](C)[C@@H](CN(C)Cc2ccc(-c4ccccc4)cc2)O3)cc1`, with “active”.
Take `C[C@H]1CN([C@@H](C)CO)C(=O)c2c(c3ccccc3n2C)-c2ccccc2CO[C@H]1CN(C)C(=O)Nc1ccccc1`: the cytotoxicity call was “inactive”.
Consider `CCOC(=O)[C@H]1C/C=C/C[C@H](C(=O)OCC)C(=O)O[C@H]2[C@@H](OC)O[C@H](CO)[C@@H](OC(=O)Nc3ccc(OC)cc3)[C@@H]2OC1=O`, for which the cytotoxicity call is “inactive”.
Then `Cc1ccc(S(=O)(=O)N(c2cccc(-n3cc(CCC(=O)NO)nn3)c2)S(=O)(=O)c2ccc(C)cc2)cc1`, with “active”.
On to `CC(C)NC(=O)Nc1cccc2c1O[C@H](CN(C)S(=O)(=O)c1ccccc1)[C@H](C)CN([C@H](C)CO)C2=O`, for which the cytotoxicity call is “inactive”.
On to `CC(=O)/C(C)=N/O`, for which the cytotoxicity call was “inactive”.
Turning to `Cc1cc(C)n([C@@H](C)CN)n1`, the cytotoxicity call was “inactive”.
On to `C[C@H](CO)N1C[C@H](C)[C@H](CN(C)Cc2ccc(C(=O)Nc3ccccc3N)cc2)OCCCC[C@H](C)Oc2ccc(NC(=O)C3CCCCC3)cc2C1=O`, for which the cytotoxicity call was “inactive”.
`C[C@@H]1CN([C@@H](C)CO)C(=O)c2cc(NC(=O)Nc3ccccc3)ccc2O[C@@H](C)CCCCO[C@H]1CN(C)S(=O)(=O)c1ccc(C(F)(F)F)cc1`: the cytotoxicity call is “inactive”.
To `C[C@@H]1CCCCO[C@@H](CN(C)C(=O)Nc2cccc3ccccc23)[C@H](C)CN([C@@H](C)CO)C(=O)c2cc(NC(=O)Nc3ccc(C(F)(F)F)cc3)ccc2O1` belongs “inactive”; to `C[C@@H]1CN([C@@H](C)CO)C(=O)c2cc(NC(=O)Nc3ccc(C(F)(F)F)cc3)ccc2O[C@@H](C)CCCCO[C@H]1CN(C)CC1CCCCC1`, “inactive”; to `C[C@H]1CN([C@@H](C)CO)C(=O)Cc2cc(NS(=O)(=O)c3ccc(Cl)cc3)ccc2O[C@@H]1CN(C)Cc1ccc(Cl)c(Cl)c1`, “inactive”.
Then `Nc1ccc(S(N)(=O)=O)cc1`, with “inactive”; and `C[C@@H]1CN([C@@H](C)CO)C(=O)c2cccc(NC(=O)Nc3ccc(F)cc3)c2O[C@H]1CN(C)Cc1ccc(Cl)c(Cl)c1`, with “inactive”; and `COc1ccc2c3c(n(c2c1)C)[C@@H](CO)N(C[C@]13CN(Cc2cccc(c2)F)C1)C(=O)C1CCOCC1`, with “active”.
Then `COc1ccc(S(=O)(=O)Nc2ccc3c(c2)C(=O)N([C@@H](C)CO)C[C@@H](C)[C@@H](CN(C)Cc2ccc(C(F)(F)F)cc2)OCCCC[C@@H](C)O3)cc1`, with “inactive”.
As for `C[C@@H]1CCCCO[C@@H](CN(C)S(=O)(=O)c2ccc(Cl)cc2)[C@H](C)CN([C@@H](C)CO)C(=O)c2cc(NC(=O)Nc3ccc(C(F)(F)F)cc3)ccc2O1`, the cytotoxicity call is “inactive”.
For the molecule `C[C@@H]1CN([C@@H](C)CO)C(=O)c2cc(NC(=O)Cc3ccccc3)ccc2O[C@@H](C)CCCCO[C@@H]1CN(C)C(=O)Nc1cccc2ccccc12`, the cytotoxicity call is “inactive”.
On to `C[C@H](CO)N1C[C@H](C)[C@H](CN(C)Cc2ccc(C(F)(F)F)cc2)Oc2ccc(NC(=O)Nc3ccc(F)cc3)cc2CC1=O`, for which the cytotoxicity call is “active”.
Then `COc1ccccc1CNC(=O)C[C@H]1CC[C@@H]2[C@H](COC[C@H](O)CN2C(=O)Nc2ccc(F)cc2)O1`, with “inactive”.
Then `CCc1nc2ccc(C(=O)NC3CCN(Cc4ccccc4)CC3)cn2c1N(C)CCN1CCOCC1`, with “inactive”; and `C[C@@H]1CN([C@H](C)CO)C(=O)c2cc(NC(=O)Cc3ccccc3)ccc2O[C@@H](C)CCCCO[C@@H]1CN(C)S(=O)(=O)c1cccs1`, with “inactive”.
Then `S=C1C=C(N2CCCCC2)C[C@H](c2ccc(Cl)cc2)S1`, with “inactive”; and `C[C@H]1CN([C@@H](C)CO)C(=O)c2cccc(NC(=O)Nc3cccc4ccccc34)c2O[C@@H]1CN(C)S(=O)(=O)c1cccs1`, with “active”; and `COc1ccc(S(=O)(=O)N(C)C[C@@H]2Oc3ccc(NC(=O)Nc4cc(Cl)cc(Cl)c4)cc3CC(=O)N([C@@H](C)CO)C[C@@H]2C)cc1Cl`, with “active”.
For `CC(C)CC#Cc1ccc2c(c1)O[C@H](CN(C)C(=O)c1ccncc1)[C@H](C)CN([C@@H](C)CO)S2(=O)=O`, the cytotoxicity call is “inactive”.
Then `C[C@H]1CN([C@@H](C)CO)C(=O)Cc2cc(NC(=O)Nc3cc(Cl)cc(Cl)c3)ccc2O[C@H]1CN(C)S(=O)(=O)c1ccc(Oc2ccccc2)cc1`, with “inactive”.
Then `C[C@@H]1CCCCO[C@@H](CN(C)S(=O)(=O)c2cccs2)[C@H](C)CN([C@@H](C)CO)C(=O)c2cc(NC(=O)Nc3ccc(F)cc3)ccc2O1`, with “inactive”; and `COCC(=O)N1C[C@H](C)[C@H](OC)CN(C)C(=O)c2cc(NC(=O)c3cc(C)on3)ccc2OC[C@H]1C`, with “inactive”.
For the molecule `C[C@@H]1CN([C@@H](C)CO)C(=O)c2cc(NC(=O)NC3CCCCC3)ccc2O[C@@H]1CN(C)C(=O)Nc1cccc2ccccc12`, the cytotoxicity call is “active”.
To `Cc1ccc(S(=O)(=O)Nc2ccc3c(c2)C(=O)N([C@H](C)CO)C[C@H](C)[C@@H](CN(C)C(=O)CCC(F)(F)F)OCCCC[C@@H](C)O3)cc1` belongs “inactive”; to `CC(C)/C(=N/O)c1ccccc1`, “inactive”.
Then `C[C@H]1CN([C@@H](C)CO)C(=O)c2cc(NC(=O)Nc3ccc(C(F)(F)F)cc3)ccc2O[C@@H]1CN(C)Cc1ccc2c(c1)OCO2`, with “active”; and `O=C(C[C@H]1CC[C@H]2[C@@H](COC[C@H](O)CN2C(=O)c2cnccn2)O1)NCc1ccc(Oc2ccccc2)cc1`, with “inactive”.
To `O=C1CN(S(=O)(=O)Cc2ccccc2)C[C@@H]2[C@@H](c3ccc(C#Cc4cccc(F)c4)cc3)[C@@H](CO)N12` belongs “active”; to `Cc1ccc(S(=O)(=O)Nc2ccc3c(c2)CC(=O)N([C@H](C)CO)C[C@H](C)[C@@H](CN(C)Cc2ccc(C(F)(F)F)cc2)O3)cc1`, “inactive”; to `CCS(=O)(=O)Nc1ccc2c(c1)C(=O)N(C)[C@@H]1CC[C@H](CC(=O)NCCCN3CCOCC3)O[C@@H]1CO2`, “inactive”.
Turning to `CO[C@H]1CN(C)C(=O)c2cc(NC(=O)c3ccccc3)ccc2OC[C@H](C)N(C(=O)CN(C)C)C[C@@H]1C`, the cytotoxicity call is “inactive”.
With `C[C@H]1CN([C@@H](C)CO)C(=O)Cc2cc(NS(=O)(=O)c3cccs3)ccc2O[C@H]1CN(C)Cc1ccc(Oc2ccccc2)cc1`, the cytotoxicity call is “inactive”.
Then `C[C@@H]1CN([C@@H](C)CO)C(=O)c2cc(NS(C)(=O)=O)ccc2O[C@@H]1CN(C)S(=O)(=O)c1ccccc1`, with “inactive”; and `C[C@H]1CN([C@@H](C)CO)C(=O)Cc2cc(NC(=O)Nc3ccc(C(F)(F)F)cc3)ccc2O[C@H]1CN(C)Cc1ccc(C(=O)O)cc1`, with “inactive”.
To `C=C1c2cccc(O)c2C(=O)C2=C(O)[C@]3(O)C(O)=C(C(N)=O)C(=O)[C@@H](N(C)C)[C@@H]3[C@@H](O)[C@H]12` belongs “inactive”.
To `C[C@@H]1CCCCO[C@H](CN(C)C(=O)Nc2ccc3c(c2)OCO3)[C@H](C)CN([C@H](C)CO)C(=O)c2cc(NC(=O)c3ccncc3)ccc2O1` belongs “inactive”.
For the molecule `C[C@H]1CN([C@@H](C)CO)S(=O)(=O)c2ccc(Br)cc2O[C@H]1CN(C)C(=O)CCN1CCCCC1`, the cytotoxicity call is “inactive”.
Then `CSCC[C@H](NC(=O)[C@H](Cc1ccc(OS(=O)(=O)O)cc1)NC(=O)[C@@H](N)CC(=O)O)C(=O)NCC(=O)N[C@@H](Cc1c[nH]c2ccccc12)C(=O)N[C@@H](CCSC)C(=O)N[C@@H](CC(=O)O)C(=O)N[C@@H](Cc1ccccc1)C(N)=O`, with “active”; and `CN(C)CC(=O)N1[C@@H]2Cn3c(ccc(C4=CCCC4)c3=O)[C@H]1[C@@H](C(=O)NCC1CC1)[C@@H]2CO`, with “inactive”.
Then `O=C(N[C@H](c1ccc(F)cc1)c1ccc2ccccc2n1)C1CCN(Cc2ccc(Oc3ccccc3)cc2)CC1`, with “inactive”; and `COc1ccc(S(=O)(=O)Nc2ccc3c(c2)C(=O)N([C@@H](C)CO)C[C@@H](C)[C@@H](CN(C)Cc2ccccc2)OCCCC[C@H](C)O3)cc1`, with “inactive”.
For `C[C@H]1CN([C@@H](C)CO)C(=O)c2cc(NC(=O)Nc3cccc4ccccc34)ccc2O[C@@H]1CN(C)Cc1ccc(Oc2ccccc2)cc1`, the cytotoxicity call is “inactive”.
Then `C[C@@H]1CCCCO[C@H](CN(C)S(=O)(=O)c2cccs2)[C@H](C)CN([C@@H](C)CO)C(=O)c2cc(NC(=O)Cc3ccccc3)ccc2O1`, with “inactive”; and `C[C@H](CO)N1C[C@H](C)[C@H](CN(C)S(C)(=O)=O)OCCCC[C@H](C)Oc2ccc(NS(=O)(=O)c3ccc(F)cc3)cc2C1=O`, with “inactive”; and `COc1ccc([Si](C)(C)[C@@H]2[C@@H](CCO)O[C@]3(C(=O)N(Cc4ccc(N(C=O)c5ccccc5)cc4)c4ccccc43)[C@H]2C)cc1`, with “inactive”.
